Assay results from PubChem BioAssay.
The source made the active and inactive calls.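 Rule for the calls, unless noted: active = inhibition at or above 50% at 10 µM; inactive = inhibition below 50%.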

Key:
[1] = inhibitors of TNFa-induced NFkB p65 translocation, primary screen, imaging, HUVEC, MLSMR starter and 10KST1 sets (AID 438;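 active = inhibition above 20% together with a positive visual image hit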;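 note: compound added about 3h40 before a 20 min TNFalpha stimulation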;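 for inhibition: signal is the nuclear over cytoplasmic p65 intensity ratio per well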); settings: HUVEC TNFa-induced p65 nuclear translocation; cell count: measured here: nuclei count (cytotoxicity indicator), at 2.08 µM; inhibition: at 2 µM, stronger effect = higher value, 0% TNFa-plus-vehicle, 100% no-TNFa wells
[2] = reduction of polyQ htt aggregates in cells – imaging, exon1htt(103Q)mCFP cells, high-content imaging, primary screen (AID 483;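 active = visual image review flags a hit and inhibition of aggregation exceeds 20%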;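 note: compound exposure lasted 3 days before fixation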;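 for nuclei count: percent of the per-plate median nuclei count of sample wells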); settings: exon1htt(103Q)mCFP cell line, aggregate imaging, at 2 µM; inhibition of aggregation: stronger effect = higher value; nuclei count: measured here: cell count, toxicity
[3] = endothelial E-selectin expression blockers – imaging, HUVEC, immunofluorescence, MLSMR starter and 10KST1 sets, primary screen (AID 487;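 active = visually confirmed hit in the image check and inhibition above 20%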;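 for inhibition: signal is fraction of cell area covered by stained E-selectin grains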;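 for nuclei count: 100% = median nuclei count of all wells on the same plate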); settings: HUVEC TNFalpha-induced E-selectin immunofluorescence imaging, at 2 µM; inhibition: stronger effect = higher value; nuclei count: measured here: cell number, toxicity
[4] = target: Voltage-gated potassium channel subunit beta-2 (Rattus norvegicus) (UniProt P62483); experiment: inhibitors of rat Kvbeta2 reductase activity – biochemical, NADPH fluorescence, primary screen (AID 622;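 active = fluorescence slope higher than the sample average by over 3 SD, cut at about -0.22 in these data, passing the limit was not always enough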;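 note: slope of raw intensity against log time taken from 70 to 1610 s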); settings: recombinant KvBeta, 4-cyanobenzaldehyde reduction, at 10 µM, stronger effect = higher value
[5] = target: Voltage-gated potassium channel subunit beta-2 (Rattus norvegicus) (UniProt P62483); experiment: enhancers of rat Kvbeta2 NADPH turnover – biochemical, NADPH fluorescence, primary screen (AID 623;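 active = NADPH fluorescence slope more negative than the mean of all samples by about 3 SD, 99.7% confidence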;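 note: fluorescence intensity change per second fitted from 20 to 320 s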); settings: Recombinant KvBeta, NADPH fluorescence decrease slope, 10 min; at 10 µM; stronger effect = lower value
[6] = target: Alpha-2C adrenergic receptor (Homo sapiens) (UniProt P18825); experiment: compounds altering alpha2C-coupled GIRK flux – cell-based, HEK293 alpha2C/GIRK1/2, thallium flux, primary screen (AID 624;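 active = fluorescence slope after compound addition differing from the mean of all screened samples at 99.7% confidence, in either direction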;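 note: slope of fluorescence ratio to pre-addition baseline per second over 15 to 24 s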); settings: thallium flux BTC fluorescence, at 10 µM, actives lie on both sides
[7] = blockers of RIG-like receptor reporter activation – cell-based, Sendai virus stimulus, luciferase, 10K MLSCN set, TLR/RLR signaling modifier project, primary screen (AID 602276); settings: HEK293 RL24 IRF3 luciferase reporter, at 10 µM, stronger effect = higher value;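 note: firefly luciferase from ISG56 promoter only with Renilla not read in this screen; 0% = Sendai virus plus DMSO and 100% = medium plus DMSO without virus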
[8] = TLR3 IRF3 reporter activation blockers – cell-based, poly I:C stimulus, luciferase, 10K MLSCN set, primary screen (AID 602277;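 active = inhibition of the reporter signal at or above 50%; inactive = inhibition below 50%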); settings: HEK293-TLR3 RL24 IRF3 luciferase reporter, at 10 µM, stronger effect = higher value

Sequence of Alpha-2C adrenergic receptor (Homo sapiens) (P18825 whole entry, looked up): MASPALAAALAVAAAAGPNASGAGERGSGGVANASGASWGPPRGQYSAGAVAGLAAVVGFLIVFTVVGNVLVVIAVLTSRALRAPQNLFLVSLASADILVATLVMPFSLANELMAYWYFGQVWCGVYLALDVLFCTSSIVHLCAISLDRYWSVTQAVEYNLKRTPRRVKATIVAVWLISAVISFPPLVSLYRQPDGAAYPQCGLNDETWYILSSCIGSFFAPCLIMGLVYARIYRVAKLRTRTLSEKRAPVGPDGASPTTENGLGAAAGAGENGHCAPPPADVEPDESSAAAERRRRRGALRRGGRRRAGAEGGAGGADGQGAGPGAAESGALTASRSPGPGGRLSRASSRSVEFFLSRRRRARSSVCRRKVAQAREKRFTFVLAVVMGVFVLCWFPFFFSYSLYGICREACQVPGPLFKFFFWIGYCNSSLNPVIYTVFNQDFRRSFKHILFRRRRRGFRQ
Sequence of Voltage-gated potassium channel subunit beta-2 (Rattus norvegicus) (P62483 whole entry, looked up): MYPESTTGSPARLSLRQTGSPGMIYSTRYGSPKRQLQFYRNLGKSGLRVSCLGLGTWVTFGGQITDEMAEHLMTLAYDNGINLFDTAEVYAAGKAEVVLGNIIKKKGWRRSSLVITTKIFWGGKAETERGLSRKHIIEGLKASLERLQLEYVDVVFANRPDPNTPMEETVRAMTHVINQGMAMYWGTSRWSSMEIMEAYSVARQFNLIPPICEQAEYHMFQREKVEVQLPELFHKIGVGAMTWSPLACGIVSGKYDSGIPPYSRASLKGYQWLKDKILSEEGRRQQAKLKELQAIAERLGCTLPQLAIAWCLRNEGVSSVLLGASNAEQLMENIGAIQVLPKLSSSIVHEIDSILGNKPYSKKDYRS

SMILES | cell count [1] | inhibition [1] | inhibition of aggregation [2] | nuclei count [2] [%] | inhibition [3] | nuclei count [3] [%] | fluorescence slope [4] | NADPH fluorescence slope [5] | slope [6] | inhibition [7] | inhibition [8]
Cc1ccc(C)c(N(CC(=O)NC2CCCC2)C(=O)CCCC(=O)Nc2ccccn2)c1 | 516 | -18.3% (inactive) | 7.5% (inactive) | 93.9 | -50.6% (inactive) | 95.7 | -0.539 (inactive) | -4.4e-05 (inactive) | 0.00581 (inactive) | 13.6% (inactive) | 27.2% (inactive)
O=C(CCc1ccc(S(=O)(=O)N2CCOCC2)cc1)NCCc1ccccn1 | 709 | 3.1% (inactive) | -8% (inactive) | 104 | -158% (inactive) | 144 | -0.568 (inactive) | 1.5e-05 (inactive) | 0.00601 (inactive) | -4.86% (inactive) | 1.41% (inactive)
CC1CCCCN1CCNC(=O)C1CCN(S(=O)(=O)c2cccc3cccnc23)CC1 (stereo not drawn) | 450 | -0.8% (inactive) | 5.9% (inactive) | 72.5 | -54.5% (inactive) | 105 | -0.522 (inactive) | -4e-05 (inactive) | 0.00613 (inactive) | 6.15% (inactive) | 39.6% (inactive)
CCOC(=O)C1CCN(C(=O)CN(Cc2ccccc2)S(C)(=O)=O)CC1 | 370 | 2.3% (inactive) | -32.7% (inactive) | 102 | -78.2% (inactive) | 115 | -0.422 (inactive) | -5.7e-05 (inactive) | 0.00496 (inactive) | 10% (inactive) | 7.77% (inactive)
Cn1c(=O)cc(OCC(=O)NCCCN2CCN(Cc3ccccc3)CC2)c2ccccc21 | 505 | -6.9% (inactive) | 4.5% (inactive) | 86.8 | -124% (inactive) | 135 | -0.556 (inactive) | 2.6e-05 (inactive) | 0.00749 (inactive) | -11.8% (inactive) | 31.2% (inactive)
O=C(NCCSc1c[nH]c2ccccc12)c1ccco1 | 686 | -2.4% (inactive) | -13.1% (inactive) | 108 | -15.8% (inactive) | 116 | -0.562 (inactive) | -4e-05 (inactive) | 0.00591 (inactive) | 10.1% (inactive) | 32.9% (inactive)
NC(=O)c1cc(-c2ccccc2)nc(N2CCOCC2)n1 | 532 | 6.7% (inactive) | -2.6% (inactive) | 91 | 25.8% (inactive) | 92.5 | -0.591 (inactive) | -4.3e-05 (inactive) | 0.00656 (inactive) | 8.52% (inactive) | 25.8% (inactive)
Cc1cc(Br)ccc1NC(=O)CCN1C(=O)c2ccncc2C1=O | 403 | 3.8% (inactive) | -19.7% (inactive) | 96.6 | 39.2% (inactive) | 89.7 | -0.51 (inactive) | -3.1e-05 (inactive) | 0.00525 (inactive) | -13.8% (inactive) | 13.1% (inactive)
N#Cc1c(N2CCCC2)nc(N)c2c(N)nc(N3CCCC3)cc12 | 581 | -9.2% (inactive) | -6.2% (inactive) | 84.2 | -144% (inactive) | 160 | -0.0789 (active) | 1.7e-06 (inactive) | 0.0051 (inactive) | -6.36% (inactive) | 2.26% (inactive)
CCn1c(CCC(=O)Nc2nc3c(s2)CCCC3)nc2cc(S(=O)(=O)N(C)C)ccc21 | 288 | 1.4% (inactive) | -9% (inactive) | 103 | -54.4% (inactive) | 123 | -0.398 (inactive) | -3e-05 (inactive) | 0.00627 (inactive) | 14.6% (inactive) | 18.8% (inactive)
COc1ccc(-n2c(Cc3cccn3C)nnc2SCC(=O)Nc2cccc(Cl)c2)cc1 | 583 | 36.1% (active) | 22.4% (inactive) | 85.2 | 1.8% (inactive) | 116 | -0.609 (inactive) | 1.6e-05 (inactive) | 0.00706 (inactive) | -2.83% (inactive) | 19.5% (inactive)
CCOC(=O)c1ccc(-n2c(C)nc3c(cnn3-c3ccccc3C)c2=O)cc1 | 654 | 6.9% (inactive) | -46.9% (inactive) | 102 | 11.9% (inactive) | 108 | -0.543 (inactive) | -6.1e-06 (inactive) | 0.00553 (inactive) | -2.92% (inactive) | 3.65% (inactive)
CCCCc1cc2c(c(NC(C)=O)n1)c(=O)oc1ccccc12 | 620 | -9.4% (inactive) | 14.7% (inactive) | 110 | 3.6% (inactive) | 104 | -0.509 (inactive) | -2.7e-05 (inactive) | 0.00617 (inactive) | 12.1% (inactive) | 40.5% (inactive)
CCC1CCCCN1S(=O)(=O)c1ccc(C(=O)Nc2nnc(-c3ccccc3Cl)o2)cc1 (stereo not drawn) | 322 | 5.2% (inactive) | -1.5% (inactive) | 107 | -52.8% (inactive) | 108 | -0.511 (inactive) | -3.2e-05 (inactive) | 0.00627 (inactive) | 18.8% (inactive) | 16.9% (inactive)
Cc1cc(OCC(=O)N2CCOCC2)cc2oc(=O)c3ccccc3c12 | 352 | 6.7% (inactive) | -9.5% (inactive) | 90.7 | 3.4% (inactive) | 124 | -0.329 (inactive) | 2.7e-05 (inactive) | 0.00625 (inactive) | -4.13% (inactive) | -8.03% (inactive)
Cc1ccc2[nH]c(=O)c(C(c3nnnn3CCc3ccccc3)N3CCOCC3)cc2c1 (stereo not drawn) | 715 | -3.9% (inactive) | 1.1% (inactive) | 99 | -38.7% (inactive) | 95.6 | -0.482 (inactive) | -4.6e-05 (inactive) | 0.0072 (inactive) | 0.935% (inactive) | 26.5% (inactive)
COc1ccc2cc(CN(CCO)C(=O)c3ccc(Br)cc3)c(=O)[nH]c2c1 | 333 | 5.3% (inactive) | -21.4% (inactive) | 119 | -33% (inactive) | 118 | -0.613 (inactive) | -4.6e-05 (inactive) | 0.00437 (inactive) | 11.6% (inactive) | 0.693% (inactive)
O=C(NCc1ccccc1)C1CCN(S(=O)(=O)N2CCCCCC2)CC1 | 639 | 0% (inactive) | -6.3% (inactive) | 106 | -19.7% (inactive) | 112 | -0.473 (inactive) | 5.6e-05 (inactive) | 0.00906 (inactive) | -9.73% (inactive) | -4.63% (inactive)
O=C(c1cnc2n(c1=O)CCS2)N(C1CCCCC1)C1CCCCC1 | 649 | -6.9% (inactive) | 6.9% (inactive) | 97.5 | -47.3% (inactive) | 122 | -0.42 (inactive) | -4.8e-05 (inactive) | 0.00465 (inactive) | 11% (inactive) | 39.3% (inactive)
O=C(Nc1ccc(N2CCCC2)cc1)c1ccc(Br)o1 | 303 | -8.4% (inactive) | 36.8% (inactive) | 94.4 | -59.6% (inactive) | 94.7 | -0.398 (inactive) | -6.5e-05 (inactive) | 0.00868 (inactive) | -34% (inactive) | -152% (inactive)
CCOC(=O)C1C(=O)N(C(=O)c2ccc(OC)cc2)CC1c1ccccc1 (stereo not drawn) | 423 | -7.6% (inactive) | -7.4% (inactive) | 99 | -39.2% (inactive) | 128 | -0.384 (inactive) | -0.000151 (inactive) | 0.00629 (inactive) | 12.3% (inactive) | 22.3% (inactive)
CC(C)(CO)NC(=O)CCCOc1ccc(Cl)cc1Cl | 397 | -4.9% (inactive) | 6.2% (inactive) | 97.4 | 35.5% (inactive) | 98.8 | -0.431 (inactive) | -2.6e-05 (inactive) | 0.00385 (inactive) | -27.2% (inactive) | -47.8% (inactive)
O=C(NCc1nc2ccccc2[nH]1)c1ccco1 | 440 | 0.8% (inactive) | 1.3% (inactive) | 113 | -228% (inactive) | 140 | -0.38 (inactive) | -5.6e-05 (inactive) | 0.00592 (inactive) | -2.68% (inactive) | -21.9% (inactive)
O=C(Nc1cccc2ccccc12)c1ccc(Br)o1 | 638 | 5.6% (inactive) | 7.9% (inactive) | 104 | 18.2% (inactive) | 94.7 | -0.437 (inactive) | -1.5e-05 (inactive) | 0.00359 (inactive) | 2.74% (inactive) | 19.8% (inactive)
CC1(C(=O)NC2CCCCC2)CCC(=O)N1Cc1cccs1 (stereo not drawn) | 803 | -0.6% (inactive) | 1.4% (inactive) | 104 | -78.3% (inactive) | 130 | -0.594 (inactive) | -2.7e-05 (inactive) | 0.00547 (inactive) | -11.7% (inactive) | 12.6% (inactive)
CC1=Nn2c(nnc2-c2cc(-c3ccccc3)n[nH]2)SC1 | 574 | -3.3% (inactive) | -6.6% (inactive) | 81.3 | 32.4% (inactive) | 87.4 | -0.617 (inactive) | -1.7e-05 (inactive) | 0.00561 (inactive) | 18.2% (inactive) | 32.9% (inactive)
COC(=O)C1CCN(C(=O)CN2C(=O)NC(CCc3ccccc3)C2=O)CC1 (stereo not drawn) | 552 | -9.6% (inactive) | -7.5% (inactive) | 95.7 | -16.4% (inactive) | 110 | -0.542 (inactive) | -2.6e-05 (inactive) | 0.00516 (inactive) | -17.8% (inactive) | -13.6% (inactive)
COc1ccc(-n2c(COc3cccc(C)c3)nnc2SCC(=O)NCc2ccco2)cc1 | 707 | -6.3% (inactive) | 5.1% (inactive) | 100 | -54.8% (inactive) | 100 | -0.596 (inactive) | -6.6e-05 (inactive) | 0.00613 (inactive) | -3.09% (inactive) | 10.9% (inactive)
